Bioassay records deposited in PubChem by National Center for Advancing Translational Sciences (NCATS).
AMA1 RON2 block: qHTS for Inhibitors of AMA1-RON; Towards Development of Antimalarial Drug Lead: Primary Screen | Potency, µM (top dose mostly 58.2 µM), usual class: inhibitors | AlphaScreen AMA1-biotinylated RON2 peptide binding | hit rate 0.2% among 360,000; also: nearly all actives have a fitted effect of over 45% in size
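AMA1 (3D7) with his tag at 25 nM final met compounds first, then biotinylated RON2 peptide at 25 nM; detection used donor plus acceptor beads, 10 µg/mL apiece, read by AlphaScreen after 30 min at room temperature.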
Pf growth 96h: Primary qHTS for delayed death inhibitors of the malarial parasite plastid, 96 hour incubation; P. falciparum luciferase reporter growth, 96 h; hit rate 6.9% among 320,000; Potency, µM (doses to about 28.7 µM), actives largely listed as inhibitors
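P. falciparum expressing integrated firefly luciferase grown in erythrocytes (2% hematocrit, 0.05% parasitemia final) with compounds for 96 hours at 37 C, 5% CO2. Growth inhibition read as loss of luminescence after adding luciferase detection reagent.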
AmpC inh detg: qHTS Inhibitors of AmpC Beta-Lactamase (assay with detergent); P00811; AmpC hydrolysis of nitrocefin, absorbance 480 nm, 0.01% Triton; Potency, µM (doses to about 114 µM), hits mostly inhibitors; hit rate 0.041% among 370,000; AID 485294, 2010; also: nearly all actives have a fitted effect of over 25% in size
Target sequence (P00811 whole entry, looked up): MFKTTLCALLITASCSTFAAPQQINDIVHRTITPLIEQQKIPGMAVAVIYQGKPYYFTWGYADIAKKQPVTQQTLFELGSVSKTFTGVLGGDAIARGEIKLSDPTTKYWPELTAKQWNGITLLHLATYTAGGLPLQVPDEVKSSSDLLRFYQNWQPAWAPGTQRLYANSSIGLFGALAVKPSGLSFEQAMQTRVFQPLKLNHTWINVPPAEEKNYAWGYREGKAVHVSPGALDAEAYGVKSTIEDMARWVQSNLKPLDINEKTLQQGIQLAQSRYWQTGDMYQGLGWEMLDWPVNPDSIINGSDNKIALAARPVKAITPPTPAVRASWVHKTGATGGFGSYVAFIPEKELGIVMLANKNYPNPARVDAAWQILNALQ
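20 mM phosphate pH 7.0 + 0.01% (detergent screen) or 0.0001% Triton X-100; 5.3 nM AmpC reagent; cpd preinc 15 min RT; nitrocefin (800 uM stock) to start; A480 q20 s × 4 min; Activity was normalised to no-enzyme and no-compound control wells.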
HCV inh: qHTS Assay for Inhibitors of Hepatitis C Virus (HCV) | Huh7.5.1 HCVcc-Cre infection, luciferase reporter, 44 h | Potency, µM (doses to about 41.8 µM), actives largely listed as inhibitors | hit rate 3.4% among 340,000 | AID 651820, 2012
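Infectious HCV cell culture screen: compound-treated cells (1,000/well, pre-plated 4 h) are infected with HCVcc-Cre at roughly 0.5 moi and grown 44 h. Infection is quantified by luciferase signal after 15 min substrate incubation at room temperature.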
Pf growth 48h: Primary qHTS for delayed death inhibitors of the malarial parasite plastid, 48 hour incubation; P. falciparum luciferase growth in erythrocytes, 48 h; Potency, µM (highest dose often 28.7 µM), usual class: inhibitors; hit rate 5.9% among 310,000; AID 504832, 2011
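Compounds are pin-transferred into medium, infected erythrocytes (2% hematocrit, 0.1% parasitemia final) are added, and plates sit one parasite generation at 37 C in 5% CO2. Detection reagent is then added and luminescence measured.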
AmpC inh no detg: qHTS Inhibitors of AmpC Beta-Lactamase (assay without detergent) | hit rate 0.52% among 330,000 | AmpC nitrocefin hydrolysis, absorbance 480 nm, 0.0001% Triton | Potency, µM (series often up to 57.1 µM), most hits filed as inhibitors; also: nearly all actives have a fitted effect of over 20% in size
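AmpC (5.3 nM in the dispensed reagent) in 20 mM phosphate pH 7.0 with 0.01% (detergent screen) or 0.0001% Triton X-100 was preincubated with compounds for 15 min at room temperature. Nitrocefin was then added from an 800 uM solution, and hydrolysis was followed at 480 nm.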
Numbers stand for hits; . = inactive; ? = inconclusive; / = no result given; [ ] = another dose, or the depositor's remark. Only some compounds are listed: those with a hit (about 11% of all), similar ones and a draw of the others. Calls follow the shape of the dose curve; as a rule, active = well fitted curve in the direction sought with a large enough effect; inconclusive = small, poorly fitted or top-dose-only effect, or another doubt; inactive = no such curve, though single readings can be large; an effect the other way counts as inactive or inconclusive.

SMILES | AMA1 RON2 block | Pf growth 96h | AmpC inh detg | HCV inh | Pf growth 48h | AmpC inh no detg
Nc1ccccc1Nc1nc2ccccc2[nH]1 | . | 10.4µM | . | ? | . | .
CCOC(=O)CSc1nc2ccc(NC(=O)COc3ccc(F)cc3)cc2s1 | / | / | . | / | / | /
COc1ccc(C(c2c(NC(C)=O)sc3c2CCCC3)N2CCN(CCO)CC2)cc1OC (stereo unspecified) | . | ? | . | . | 4.65µM | .
CCCCCC(=O)NC(=S)Nc1ccc2oc(=O)ccc2c1 | . | 13µM | . | . | . | .
CN1CCN(c2nc(-c3cccc([N+](=O)[O-])c3)nc3ccccc23)CC1 | . | . | . | ? | ? | .
S=C(NCCC(c1ccccc1)c1ccccc1)Nc1ccc(Cl)cc1 | . | . | . | ? | . | .
O=C(Nc1ccc2nc(-c3ccccc3)oc2c1)c1ccco1 | . | . | . | 10µM | ? | .
NC1=NC(=O)/C(=C\c2cccnc2)S1 | . | 9.28µM | . | . | . | .
CCOc1ccc(N(CC(=O)Nc2cccc(Cl)c2)S(=O)(=O)c2c(C)noc2C)cc1 | . | . | ? | 13µM | / | .
O=C(NC(=S)Nc1ccc(NC(=O)c2cccs2)cc1)c1cc2ccccc2o1 | . | . | . | . | 3.29µM | .
CCOC(=O)c1cnc(-n2nc(C)cc2C)nc1Nc1cccc(C(=O)O)c1 | . | ? | . | . | . | .
Cc1cc(OCC(=O)NCC2(N3CCN(C)CC3)CCCCC2)cc(C)c1Cl | / | / | . | / | / | /
CCOC(=O)CSc1nc2c(sc3ccccc32)c(=O)n1Cc1ccc(OC)cc1 | / | / | . | / | / | /
Cc1ccc(-c2nnc(Nc3ccc(CC(N)=O)cc3)c3ccccc23)cc1S(=O)(=O)NCCO | . | . | . | . | 6.57µM | .
Cc1cc(Br)ccc1NC(=O)CCS(=O)(=O)c1cccc2nsnc12 | / | / | . | / | / | /
Cc1c(/C=N/NC(=O)c2ccc(O)cc2)c2ccccn2c1C(=O)c1ccc(F)cc1 | .[2.32 µM] | ? | . | ? | 4.15µM | .
O=C(COc1ccccc1Cl)Nc1ccc(OCc2cc(=O)n3ccsc3n2)cc1 | / | / | . | / | / | /
O=C1C2CC=C(Cl)CC2C(=O)N1CCC[n+]1cccc2ccccc21 (stereo unspecified) | . | ? | ? | . | 9.3µM | .
COc1ccc(OC)c(CCNC(=O)c2cc3cccc4c3n2CC(C)S4)c1 (stereo unspecified) | / | / | . | / | / | /
Cc1ccc(CCNC(=O)c2ccc3c(Cl)c4c(nc3c2)CCCC4)cc1 | / | / | . | / | / | /
CCCn1c(SCC(=O)Nc2cccc(Cl)c2Cl)n[nH]c1=O | . | . | ? | . | . | .
CCOc1ccc(-c2cc3nc(C4CCN(C(=O)OC(C)(C)C)CC4)c(C(=O)Nc4ccc(C)c(F)c4)cn3n2)cc1 | / | / | . | / | / | /
CN(C)C1=NC[C@H](Cc2ccccc2)N1CCCC1CCCC1 | . | ? | ? | ? | 9.28µM | .
O=C(Cc1ccc(S(=O)(=O)N2CCOCC2)s1)N(Cc1ccccc1)c1ccccc1 | . | 2.3µM | . | . | 9.3µM | .
CCOc1cc(-c2sc(Nc3cc(C)ccc3OC)n[n+]2-c2ccccc2)ccc1OC | . | ? | ? | ? | ? | .
O=c1c(-c2ccc3c(c2)OCCO3)coc2c(CN3CCOCC3)c(O)ccc12 | . | 12µM | . | . | . | .
N#Cc1ccccc1NC(=O)CSc1ncn[nH]1 | / | / | . | / | / | /
O=C(c1cccc(S(=O)(=O)N2CCCC2)c1)N1CCCc2ccccc21 | . | ? | . | . | ? | .
